Measurements as given in publication PMC4552634, “A New Set of Chemical Starting Points with Plasmodium falciparum Transmission-Blocking Potential for Antimalarial Drug Discovery” (PLoS ONE, 2015).
About 3,200 (25%) of roughly 13,000 compounds showed an effect of 50% or more. The list shows a part of the results.

These compounds were tested on P. falciparum stage V gametocytes. Conditions: 48 h, 5 µM; inhibitor.
Parameters: BacTiter-Glo ATP luminescence viability of purified stage V gametocytes in 384-well plates, per cent inhibition versus DMSO

SMILES | % Inhibition [%]
COc1ccccc1NC(=O)Nc1ccc(-c2ccc(-c3nc4ccc(C(F)(F)F)cc4[nH]3)cc2)cc1 [TCMDC-133202] | -7.674
C=CCNc1cc(-c2ccccn2)nc(-c2ccccn2)n1 [TCMDC-123787] | 23.88
Oc1cccc(CNCCCN(Cc2ccccc2)c2ccccc2)c1 [TCMDC-137875] | 12.29
COc1ccc(Br)cc1/C=C/C(=O)Nc1ccc(C2CCN(C)CC2)cc1 [TCMDC-133711] | 12.54
CCc1cn2c3c(cc(C(=O)N[C@@H](Cc4ccccc4)[C@H](O)CNCc4cccc(C)c4)cc13)N(C)S(=O)(=O)CC2 [TCMDC-135923] | 15.33
Cc1ccc(NC(=O)c2ccc(C(=O)NC3CCN(CC4CCCCC4)CC3)cc2)cc1 [TCMDC-136747] | -26.65
O=C(Nc1cccc(-c2cccc(-c3nc4ccccc4[nH]3)c2)c1)c1csnn1 [TCMDC-136898] | 1.573
CCc1c(CCNCCc2cccc(CCNCCc3ccc(OC)c(OC)c3CC)c2)ccc(OC)c1OC [TCMDC-132056] | 108.6
COc1cc2c(cc1C(F)(F)F)N(C(=O)Nc1cc(-c3ccncc3)cc(-c3cccnc3)c1)CC2 [TCMDC-139040] | -15.72
COc1ccc(S(=O)(=O)N2CCOCC2)cc1NC(=O)c1cc2ccccc2o1 [TCMDC-124328] | -2.829
Cc1cnc(CCNC(=O)c2cc(-c3ccc(Cl)cc3)cs2)[nH]1 [TCMDC-133804] | 0.312
CCOc1cc(C(=O)N[C@@H](Cc2ccccc2)[C@H](O)CNCc2cc(OC)cc(OC)c2)cc(N2CCCC2=O)c1 [TCMDC-134571] | -29.57
CCCN(c1ccc(O)c(CN2CCCCC2)c1)c1ccc([N+](=O)[O-])cn1 [TCMDC-137486] | 15.96
COc1c(C2CCN(CCCCNC(=O)c3ccc(-c4ccc(C(F)(F)F)cc4)c(C(=O)OC(C)C)c3)CC2)ccc2c1CCCC2 [TCMDC-138744] | 32.47
CCCc1c(C(=O)NC2CCC(CN3CCC(c4c[nH]c5ccccc45)CC3)CC2)cnn1-c1c(Cl)cc(Cl)cc1Cl (stereo not shown) [TCMDC-140423] | 74.19
O=S(=O)(NCCN1CCCC1)c1ccc(-c2cccc(CNCc3ccsc3)c2)s1 [TCMDC-132274] | 102.4
O=C(Nc1ccc(C(F)(F)F)cc1)c1cc(Br)cnc1NCCCn1ccnc1 [TCMDC-136699] | 4.282
O=C(Nc1ccc(-c2cccc(-c3nc4ccccc4[nH]3)c2)cc1)Nc1ccc(F)c(F)c1F [TCMDC-133237] | 3.705
Cn1nc(-c2ccc(CN[C@@H]3CCc4ccc(O)cc43)cc2)c2cnc(NCCCN3CCCC3)nc21 [TCMDC-135037] | 45.21
O=C(Nc1cc(Cl)cc(Cl)c1)c1cc(Cl)c(=O)n(Cc2ccc(Cl)cc2)c1 [TCMDC-123810] | 18.7
COc1ccc(NC(=O)c2ccc(NC(=O)c3ccc(Cl)cc3)cc2)cc1N1CCN(C)CC1 [TCMDC-138188] | 5.64
CCN(CC)c1ccc(C=CC(=O)NCCN2CCC(N(C)C3CCCCC3C)CC2)cc1 (stereo not drawn) [TCMDC-124445] | -34.59

SMILES | % Inhibition [%]
CC(C)NCc1ccc(-c2cccc(NC(=O)c3cccc(Cl)c3)c2)cc1 [TCMDC-132642] | 18.79
CCOc1cc(C(=O)Nc2ccc3nc(N4CCCCC4)cc(C)c3c2)cc(OCC)c1OCC [TCMDC-125449] | -1.386
N#CCCN1CCN(Cc2ccc(-c3ccc(-c4nc5ccc(F)cc5[nH]4)s3)cc2)CC1 [TCMDC-133861] | -54.51
Cc1ccc(NC(=O)c2c(C)noc2-c2snnc2C)cc1 [TCMDC-125783] | 10.03
Nc1c(-c2ccc(C(=O)NCCNCc3ccccc3)cc2)cnn1-c1ccc(C(F)(F)F)cc1 [TCMDC-136660] | 12.46
Cn1cncc1CNCc1ccc(-c2cccc(-c3nc4ccccc4[nH]3)c2)cc1.O=C(O)C(F)(F)F [TCMDC-132569] | 52.47
O=[N+]([O-])c1ccccc1/C=N/Nc1ccnc2cc(Cl)ccc12 [TCMDC-123965] | -67.83
NS(=O)(=O)c1cccc(-c2ccc3ncc(N4CCOCC4)nc3c2)c1 [TCMDC-134052] | 73.87
COc1ccc(C2CCN(CCCCNC(=O)c3ccc(NC(=O)c4ccc(Cl)cc4)cc3)CC2)c(OC)c1 [TCMDC-138254] | 47.57
CCc1ccc(C2CCN(CCCCNC(=O)c3ccc(-c4ccc(C#N)cc4)cc3)CC2)c(OCCO)c1 [TCMDC-138765] | -6.555
CCc1cc2c(Sc3nnc(N)s3)ncnc2s1 [TCMDC-123993] | 80.67
Cc1cccc2[nH]c(-c3ccc(-c4ccc(CNC(C)C)cc4)cc3)nc12 [TCMDC-132744] | -47.89
COc1ccc(CNCC2CCC(CNCCc3ccccc3)CC2)cc1Cl (stereo not shown) [TCMDC-140364] | -22.08
O=C(CN1CCN(C(=O)c2ccco2)CC1)Nc1ccc(Br)cc1Cl [TCMDC-124619] | -12.46
CCn1c(SC)nnc1C1CCCN(CC(=O)Nc2nc3ccc(OC)cc3s2)C1 (stereo not shown) [TCMDC-123539] | 2.495
Oc1ccc(CCNc2nc(NCCOc3cccc4ccccc34)nc(N3CCNCC3)n2)cc1 [TCMDC-134132] | -65.6
Cc1ccccc1CNC(=O)Nc1cccc(-c2csc(N=C(N)N)n2)c1 [TCMDC-139553] | 79.76
O=C(Cc1cnc[nH]1)Nc1cccc(-c2cccc(-c3nc4ccc(C(F)(F)F)cc4[nH]3)c2)c1 [TCMDC-136948] | -28.45
O=C(/C=C/C=C/c1ccc(Cl)c(Cl)c1)NCCCCCN1CCCC2CCCCC21 (stereo not drawn) [TCMDC-139469] | 92.39
Cc1[nH]nc2cc(Nc3ccnc(Nc4cccc(CN5CCOCC5)c4)n3)ccc12 [TCMDC-138632] | 3.491
Cc1cc(NC(=O)[C@@H](Nc2ccc(C#N)c3ccccc23)C2CCCCC2)ccc1F [TCMDC-136635] | -42.79
Cc1cccc2nc(-c3ccc(-c4cccc(NC(=O)CCc5c[nH]cn5)c4)s3)[nH]c12 [TCMDC-132161] | 5.175

SMILES | % Inhibition [%]
O=C(NCc1ccc2c(c1)OCO2)c1nn(CCN2CCC(N3CCCC3)CC2)cc1-c1ccc(Cl)c(Cl)c1 [TCMDC-141908] | -16.74
CCCc1cc(NC2CCN(C)CC2)nc(Nc2ccc(C)cc2)n1 [TCMDC-134003] | 32.47
CCOc1ccc(NC(C)=O)c(O)c1 [TCMDC-125851] | 13.93
Cc1cc(N[C@@H](CC(C)C)C(=O)NCCOc2ccccc2)nc(NCCc2ccccc2)n1 [TCMDC-134871] | 94.75
NCc1cccc(-c2ccc(CNC3CCN(Cc4ccccc4)CC3)cc2)c1 [TCMDC-140486] | 46.75
O=C(NC1CC1)c1ccc(N2CCOc3ccc(Cl)cc32)s1 [TCMDC-125270] | 3.185
COCCCNC(=O)c1ccc(O)c(-c2cc(Cl)cc(Cl)c2)c1 [TCMDC-140158] | -17.86
Oc1ccc(CCNc2nc(NCCCOc3cc(CN4CCCCC4)ccc3F)nc(N3CCNCC3)n2)cc1 [TCMDC-134044] | 66.8
Cc1cc(N[C@@H](Cc2ccccc2)C(=O)NCCOc2ccccc2)nc(NCCc2ccccn2)n1 [TCMDC-134748] | 75.62
Cc1[nH]c(C)c(-c2ccc(Oc3ccc(OC(F)(F)F)cc3)cc2)c(=O)c1I [TCMDC-137387] | 20.63
CC(=O)NCCNc1cc(N2CCc3ncnc(Nc4ccc(OCc5c(F)cccc5F)c(Cl)c4)c3C2)ncn1 [TCMDC-135455] | 38.09
COc1ccc(C=NNc2nc(-c3ccccc3)cc(=O)[nH]2)cc1OC [TCMDC-124217] | 8.014
CCNc1cc(C(=O)N[C@@H](Cc2ccccc2)[C@H](O)CNC(C)CCCC(C)C)cc(N2CCCS2(=O)=O)c1 (stereo partly drawn) [TCMDC-138825] | 1.46
CSc1ccc2nccc(Nc3ccc(Oc4ccccc4)cc3)c2c1 [TCMDC-138375] | -18.84
Oc1ccc(Cl)cc1-c1cc(C(F)(F)F)nc(-c2ccccc2)n1 [TCMDC-123665] | 32.7
CCN(CC)CCN(Cc1ccc(-c2ccc(C(F)(F)F)cc2)cc1)C(=O)Cn1c(CCc2ccccc2F)nc(=O)c2ccccc21 [TCMDC-141012] | 52.86
CCCCCCN1CCCN(Cc2ccc(C(=O)Nc3cccc(CC)c3)cc2)CC1 [TCMDC-136412] | -23.63
O=C(Nc1ccc(OC2CCN(Cc3ccsc3)C2)c(Cl)c1)c1ccc(F)cc1 (stereo not shown) [TCMDC-133952] | 22.72
COc1ccccc1CNC(=O)c1cc(C2CC2)nc2c1cnn2C(C)C [TCMDC-125250] | 49.1
Clc1ccccc1CNc1noc(-c2sccc2Br)n1 [TCMDC-134189] | -9.305
